Data as given in PubChem BioAssay AID1671190 (National Center for Advancing Translational Sciences (NCATS), 2021).
The whole screen tested about 580,000 compounds, of which about 6,100 (1.1%) were called active. Where a call stands in place of a potency, no number is given. Roughly 15% stayed inconclusive and do not appear here. The call rests on the fitted dose curve; in most records, active means well fitted inhibition curve with a large enough effect; inconclusive means small, poorly fitted or top-dose-only effect, or another doubt; inactive means no such curve, though single readings can be large or run the other way. Only a selection was taken, and actives are over-represented in it overall.

Target: Polyunsaturated fatty acid lipoxygenase ALOX12 (Homo sapiens) (UniProt P18054)
Sequence (P18054 whole entry, looked up): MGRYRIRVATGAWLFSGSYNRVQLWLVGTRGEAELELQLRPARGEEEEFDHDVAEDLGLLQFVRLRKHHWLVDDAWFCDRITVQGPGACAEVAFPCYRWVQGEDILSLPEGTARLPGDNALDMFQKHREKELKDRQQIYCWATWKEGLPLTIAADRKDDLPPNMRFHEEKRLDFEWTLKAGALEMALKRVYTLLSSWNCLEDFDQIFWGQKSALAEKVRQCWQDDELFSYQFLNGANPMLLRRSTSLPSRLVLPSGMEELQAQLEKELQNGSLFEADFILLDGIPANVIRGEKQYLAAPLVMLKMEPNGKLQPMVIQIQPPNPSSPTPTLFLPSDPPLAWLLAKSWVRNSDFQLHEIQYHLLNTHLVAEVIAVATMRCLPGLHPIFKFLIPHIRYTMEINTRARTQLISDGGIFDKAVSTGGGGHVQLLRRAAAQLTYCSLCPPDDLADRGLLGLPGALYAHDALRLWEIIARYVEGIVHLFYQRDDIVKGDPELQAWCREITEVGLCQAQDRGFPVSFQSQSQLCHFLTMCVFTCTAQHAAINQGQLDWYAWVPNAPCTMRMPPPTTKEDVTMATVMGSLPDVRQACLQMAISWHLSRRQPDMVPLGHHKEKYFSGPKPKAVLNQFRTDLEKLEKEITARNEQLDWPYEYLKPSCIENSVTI
Test: Primary qHTS assay for inhibitors of human arachidonate 12S-lipoxygenase (ALOX12): Round 2
Conditions: purified 12hLO, xylenol orange hydroperoxide absorbance; series mostly up to 108 µM
Summary of the method: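 Purified human 12hLO (150 nM final) in 25 mM Hepes, 0.01% Triton X-100, pH 7.0 was preincubated 15 min at room temperature with compound. Then 40 uM arachidonic acid was added, 30 min. Hydroperoxide was read by Fe-XO absorbance ratio 573/405 nm.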
Potency means the concentration at half of the fitted maximal effect.

Row | Compound | Potency
1 | CCN(CC)CCCCNc1ncc2c(n1)N(C)C(=O)N(c1c(Cl)c(OC)cc(OC)c1Cl)C2 | 34.3 µM (active)
2 | O=C(CCC1CCN(S(=O)(=O)c2ccccc2)CC1)NCCc1ccccc1 | inactive
3 | CCCc1cc(=O)[nH]c(SCc2ccc(C#N)cc2)n1 | inactive
4 | Cc1scc(C(=O)NNC(=S)NCC(C)C)c1C | inactive
5 | N#CCCN1CCC(c2ccccc2)C1 (configuration not stated) | inactive
6 | Cc1ccc(NC(=O)c2oc(=O)c3ccccc3c2-c2ccccc2)c(C)c1 | inactive
7 | CC(C)Cn1nc(C(=O)OCC(=O)Nc2ccc(OC(F)(F)F)cc2)c2ccccc2c1=O | inactive
8 | CC(C)COC(=O)/C(C#N)=C\c1c[nH]c2ccccc12 | inactive
9 | O=C(Nc1ccc(N2CCOCC2)c(Cl)c1)c1ccc2c3c(cccc13)CC2 | inactive
10 | Cc1ccccc1CN(CC1CCCO1)C(=O)c1cccc(CCC(C)(C)O)c1 (configuration not stated) | inactive
11 | CCNc1ncc(CN2CCN(c3cccc(C(F)(F)F)c3)CC2)cn1 | inactive
12 | CN(Cc1cccs1)C(=O)C1CCC1 | inactive
13 | COC(=O)c1c(CN2CCC(C(N)=O)CC2)nc2ccccc2c1C | inactive
14 | COc1cccc(-c2nc3nc(C)cc(C)n3c2NC2CCCCC2)c1 | inactive
15 | CC(C)CCNC(=O)COC(=O)c1cc(-c2ccco2)nc2ccccc12 | 6.31 µM (active)
16 | Cc1scc(-c2ccccc2)[n+]1C | 17.8 µM (active)
17 | Cc1ccc(CS(=O)Cc2ccc(Cl)cc2)cc1 (configuration not stated) | inactive
18 | FC(F)(F)c1cccc(N/N=C/c2ccccc2)c1 | 3.55 µM (active)
19 | COc1ccc(-c2noc(-c3cc4cc(Cl)ccc4oc3=O)n2)cc1OC | inactive
20 | O=C(NCCCN1CCCC1=O)c1csc(N2CCN(c3ccccc3F)CC2)n1 | inactive
21 | COc1ccc(C(=O)OCc2ccc(Br)cc2)c(OC)c1 | inactive
22 | Cc1noc(/C=C/c2ccco2)c1S(=O)(=O)N1CCC(C(=O)Nc2ccc(Cl)cn2)CC1 | inactive
23 | CC(C)C[C@@H]1N[C@H](C(=O)NCc2ccc(F)cc2)Cc2cn(C)c3cccc1c23 | inactive
24 | COc1ccc(C(=O)NCc2ccc(C)cc2)cc1S(=O)(=O)N1CCCC1 | inactive
25 | O=C(O)c1cc(-c2ccc3ccccc3n2)nc2ccc3ccccc3c12 | inactive
26 | C[N+](C)(C)CC#CCCCC#CC[N+](C)(C)C | 11.2 µM (active)

Row | Compound | Potency
27 | Cc1ccc(C2(C(=O)N3C[C@@H](CN4CCCCC4)[C@@H](CO)C3)CC2)cc1 | inactive
28 | CC(C)CNC(=S)NNC(=O)c1nn(C)cc1Cl | inactive
29 | O=C(NC(c1ccc(-c2ccccc2)cc1)c1cnccn1)C1CCN(CCOc2ccc(Cl)cc2Cl)CC1 (configuration not stated) | 44.7 µM (active)
30 | COCCNC(=S)Nc1cc(S(=O)(=O)N2CCOCC2)ccc1N1CCCCC1 | 31.6 µM (active)
31 | COC(=O)c1ccc(C(=O)OC(C)C(=O)C23CC4CC(CC(C4)C2)C3)cc1 (configuration not stated) | inactive
32 | CC(C)(C)c1ccc2c(c1)OCCOCCOCCOc1ccc(C(C)(C)C)cc1OCCOCCOCCO2 | inactive
33 | O=C1c2ccccc2C(=O)N1CCCCCCN1C(=O)c2ccccc2C1=O | 35.5 µM (active)
34 | O=C(Nc1ccc2c(c1)OCO2)c1cc(=O)c(OCc2ccccc2F)co1 | inactive
35 | CN(C)c1ccc(C(=O)NCc2nnc3cc(-c4nc(C5CC5)no4)ccn23)cc1 | inactive
36 | CCN(CC)C(=O)Oc1ccc2c(C)c(-c3ccc(OC)cc3)c(=O)oc2c1 | inactive
37 | CCc1nnc(NC(=O)C2CC(=O)N(c3ccc4c(c3)OCCO4)C2)s1 (configuration not stated) | inactive
38 | O=C(Nc1cc(F)ccc1F)c1cc(C2CC2)nn1-c1ccccc1 | inactive
39 | O=C(Cn1nc2c(cc1=O)CCCCC2)Nc1nc(-c2ccncc2)cs1 | inactive
40 | NC(=O)CN1C(=O)C(O)(CC(=O)c2ccc3c(c2)OCO3)c2ccccc21 (configuration not stated) | inactive
41 | COC(=O)C[C@H]1C=C[C@@H](NS(=O)(=O)c2ccc(C)cc2)[C@@H](CO)O1 | inactive
42 | Cc1nc(C)c(C(=O)N2CCC(N3C(=O)C4(CCCC4)C3c3ccccc3)CC2)s1 (configuration not stated) | inactive
43 | Cc1ccc(/C=C/C(=O)Nc2ccc([N+](=O)[O-])c(NC(=O)/C=C/c3ccc(C)o3)c2)o1 | 6.31 µM (active)
44 | O=C(CSc1ncnc2sc3c(c12)CCCC3)Nc1ccc(F)cc1 | inactive
45 | COc1ccc(Cc2nnc(SCc3nc4ccccc4c(=O)[nH]3)n2CC(C)C)cc1 | inactive
46 | CCN(CC)c1ccc(NC(=O)CSc2ncnc3ccccc23)cc1 | inactive
47 | CCN(CC1COc2ccccc2O1)S(=O)(=O)N1CCOCC1 (configuration not stated) | inactive
48 | Cc1nc2cc(NC(=O)C3CC(=O)N(CC4CC4)C3)ccc2o1 (configuration not stated) | inactive
49 | N#Cc1ccc(C(C(=O)NCc2ccccc2)n2c(=O)c(-c3ccco3)nc3ccccc32)cc1 (configuration not stated) | 17.8 µM (active)
50 | COCC(=O)N1CCC(c2nc(C3CCOCC3)n[nH]2)CC1 | inactive
51 | Cc1nn2c(c1-c1ccnn1C(C)C)N(CC1CCOCC1)CCC2 | 12.6 µM (active)
52 | Cc1cc(C)c(/C=N/NC(=O)c2ccccc2)c(C)c1 | inactive

Row | Compound | Potency
53 | O=C(CSc1nc2ccccc2nc1N1CCCCC1)Nc1cccc(Br)c1 | inactive
54 | CCc1ccc(Nc2ncc3c(n2)CC(c2ccco2)CC3=O)cc1 (configuration not stated) | inactive
55 | Cc1oc(-c2ccc(OC(C)C)cc2)nc1CSc1nc2c(c(=O)[nH]1)CCC2 | inactive
56 | Cc1oc2cc(OCC(=O)N3CCCCCC3)ccc2c(=O)c1-c1ccc(Cl)cc1 | inactive
57 | Cc1cccc2c1NC(=O)C21CC(=O)Nc2c1cnn2C(C)(C)C (configuration not stated) | inactive
58 | CC1(C)CC(=O)C/C(=N/NC(=O)c2ccc(NC(=O)C3CC3)cc2)C1 | inactive
59 | Cc1ccc2[nH]cc(C(C(=O)O)N3CCN(c4ccccc4)CC3)c2c1 (configuration not stated) | inactive
60 | Fc1ccc(Nc2nc(SCc3ccccc3Cl)nc3ccccc23)cc1 | inactive
61 | COC(=O)CC(NC(=O)c1ccc2c(c1)OCCO2)c1ccc(F)cc1 (configuration not stated) | inactive
62 | Cc1ccc(C2C=C(c3ccc(Cl)cc3)Nc3nc(NC(=O)CCC(=O)O)nn32)cc1 (configuration not stated) | inactive
63 | CCc1cccc2c(C(=O)CSc3nnnn3C3CC3)c[nH]c12 | inactive
64 | CCN(C1CCCCC1)S(=O)(=O)c1ccc(C(=O)Nc2ccc(Cl)c3ncsc23)cc1 | inactive
65 | CC(C)NC(=O)N1Cc2[nH]cnc2C[C@H]1c1nc(-c2ccc(Cl)cc2)no1 | 14.1 µM (active)
66 | O=C(Nc1ccc2c(c1)OCCO2)c1nn(-c2ccccc2)c(=O)c2ccccc12 | inactive
67 | Cc1ccc(C(=O)N2CCC(c3n[nH]c(=O)n3Cc3ccc(F)cc3)CC2)cc1 | inactive
68 | COc1ccc(-c2ccccc2CN)cc1 | inactive
69 | N#CC1=C(N)OC2=C(C(=O)CC(c3ccccc3)C2)C1c1cccs1 (configuration not stated) | 11.2 µM (active)
70 | CC(C)(C)c1ccc(/C=C/C(=O)NC2CCS(=O)(=O)C2)cc1 (configuration not stated) | inactive
71 | CC(=O)N1CCN(C(=O)Cn2c(-c3ccccc3)cc3ccccc32)CC1 | inactive
72 | O=C(Cc1cccc2ccccc12)NCCc1cccc2cccnc12 | inactive
73 | CCOC(=O)Cn1c(=O)n(C2CCCCC2)c2nc(-c3cccc(OC)c3)nc(C(N)=O)c21 | inactive
74 | O=[N+]([O-])/C=C/c1ccc(-c2ccccc2)o1 | 22.4 µM (active)
75 | COc1ccc(NC(=O)c2ccc(Br)o2)cc1NC(=O)c1ccccc1C | inactive
76 | COc1cccc(-c2nc3n(n2)C(c2ccccc2Cl)C(C(N)=O)=C(C)N3)c1 (configuration not stated) | inactive
77 | Cc1ccc(NC(=O)c2cccc(CS(C)=O)c2)c(C)c1 (configuration not stated) | inactive
78 | O=C(NC(=S)Nc1ccccc1C(=O)O)c1ccc(-c2ccc(Br)cc2)o1 | 10 µM (active)

Row | Compound | Potency
79 | COc1ccccc1-c1nc(N2CCN(C)CC2)c2ccccc2n1 | 28.2 µM (active)
80 | Cc1nn(-c2ccc(C(C)C)cc2)c(C)c1[C@@H]1C=C[C@@H](NC(=S)NCC(C)C)C1 | 56.2 µM (active)
81 | O=C(Nc1cccc2cccnc12)C1=C(c2ccccc2)S(=O)(=O)CCO1 | inactive
82 | Cc1ccc(CN2CCN(c3nc4ccccc4o3)CC2CCO)cc1 (configuration not stated) | inactive
83 | COc1ccc(C(=O)N(Cc2ccccc2)c2ccc(C)cc2)cc1S(=O)(=O)N1CCOCC1 | inactive
84 | COC(=O)C1=C(O)/C(=C/c2ccc(OCC(=O)Nc3ccccc3)cc2)N=C1C | 17.8 µM (active)
85 | COC(=O)COc1ccc2c(=O)c(Oc3ccccc3Br)coc2c1 | inactive
86 | Oc1ccccc1CN1C[C@H](O)C[C@H]1c1nc(Cc2ccc(F)cc2Cl)no1 | inactive
87 | O=C(c1ccco1)N1CCN=C1SCc1cccc(Cl)c1 | inactive
88 | CCOC(=O)c1ccc(Nc2c(C(=O)OCC)cnc3ccc(OCC)cc23)cc1 | inactive
89 | CC(CCc1ccccc1)NC(=O)C1CC=CCC1 (configuration not stated) | inactive
90 | C/C(=N\NC(N)=S)c1cc(C(C)(C)C)cc2c1CCC2(C)C | 31.6 µM (active)
91 | O=C(NC1CCCCCC1)C1CCN(C(=O)c2ccc(Cl)cc2)CC1 | inactive
92 | COc1ccc(OC)c(CNC(=O)c2cc3c(s2)-c2c(C)cccc2OC3)c1 | inactive
93 | Cc1nn(CC(O)COc2ccccc2)c(=O)c2ccccc12 (configuration not stated) | inactive
94 | CC(C)c1ccc(Nc2nnc(SCC(=O)c3nnc(-c4ccccc4)o3)s2)cc1 | 39.8 µM (active)
95 | CC1CCCC(NC(=O)c2c(F)cccc2F)C1C (configuration not stated) | inactive
96 | N#Cc1ccccc1Sc1ccccc1C(=O)NC1CCCCC1 | inactive
97 | CCCCCCc1cc2c3c(c(=O)oc2cc1OCC(=O)C(C)(C)C)CCCC3 | inactive
98 | O=C(CCc1c[nH]c2ccccc12)NCCc1cccnc1 | inactive
99 | CCOc1cc(C2c3c(-c4c(C)cc(C)cc4O)n[nH]c3C(=O)N2CCO)ccc1O (configuration not stated) | inactive
100 | CCOC(=O)/C=C/c1ccc(N)cc1 | inactive
101 | O=C(CSCc1ccc(Cl)cc1)N1CCCCC1 | inactive
102 | COc1cc(CNCCSc2nnnn2C)ccc1OCc1c(F)cccc1Cl | inactive
